Assay results as given in PubChem BioAssay (NCATS).
“And” between values parts separate entries of the source, which are not always exact repeats. Equal values may be shown once. Results filed as inconclusive are left out. The source made the active and inactive calls. Calls follow the shape of the dose curve; as a rule, active = well fitted inhibition curve with a large enough effect; inconclusive = small, poorly fitted or top-dose-only effect; inactive = flat fitted curve, though single readings scatter.

Experiments:
NIH3T3 [1] = experiment: Cytotoxic Profiling of Annotated Libraries Using Quantitative High-Throughput Screening (AID 1296008); details: Five cell lines viability, CellTiter-Glo ATP luminescence, 48-72 h; max response: hits give low values
Method in brief: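 Cells exposed to compounds for 48 or 72 hr at 37 degrees Celsius. Viability read as ATP-coupled luminescence with CellTiter-Glo after 10 min at room temperature.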

HACAT = experiment: qHTS assay to identify novel small-molecules to repurpose for Merkel cell carcinoma treatment (AID 1296009); details: MCC and control cell lines, CellTiter-Glo viability, 72 h; at 44.8 µM (top of the series) unless noted
Method in brief: (§1)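 Dose-response viability screen; 72 hr exposure at 37 degree celsius; CellTiter-Glo added, 10 min room temperature, luminescence read; RLUs scaled between no-cell and DMSO wells.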

MCC-13 = experiment: as above; details: MCC and control cell lines, CellTiter-Glo viability, 72 h; series mostly up to 46 µM
Method in brief: as §1

MCC-26 = experiment: as above; details: MCC and control cell lines, CellTiter-Glo viability, 72 h; series mostly up to 46 µM
Method in brief: as §1

MKL-1 = experiment: as above; details: MCC and control cell lines, CellTiter-Glo viability, 72 h; series mostly up to 46 µM
Method in brief: as §1

MKL-2 = experiment: as above; details: MCC and control cell lines, CellTiter-Glo viability, 72 h; series mostly up to 46 µM
Method in brief: as §1

NIH3T3 [2] = experiment: as above; details: MCC and control cell lines, CellTiter-Glo viability, 72 h; at 44.8 µM (top of the series) unless noted
Method in brief: as §1

UISO = experiment: as above; details: MCC and control cell lines, CellTiter-Glo viability, 72 h; series mostly up to 46 µM
Method in brief: as §1

HEK293T = experiment: as above; details: MCC and control cell lines, CellTiter-Glo viability, 72 h; at 44.8 µM (top of the series) unless noted
Method in brief: as §1
% is scaled to controls: 0 for no effect and ±100 for the full control effect.
Also: nearly all actives have a fitted effect of over 60% in size.

Fc1cc(Br)ccc1CBr
inactive: outcome (NIH3T3 [1]) | outcome (HACAT) | Potency (MCC-13) | Potency (MCC-26) | Potency (MKL-1) | Potency (MKL-2) | outcome (NIH3T3 [2]) | Potency (UISO)

O=[N+]([O-])c1cc([N+](=O)[O-])c2ccccc2c1
inactive: max response (NIH3T3 [1]) 4.23% | outcome (HACAT) inactive [at 92 µM] | Potency (MCC-13) | Potency (MCC-26) | Potency (MKL-1) | Potency (MKL-2)

C[C@]12Cc3cn[nH]c3C[C@@H]1CC[C@@H]1[C@H]2CC[C@@]2(C)[C@H]1CC[C@]2(C)O
inactive: max response (NIH3T3 [1]) -12.4% | outcome (HACAT) | Potency (MCC-13) | Potency (MCC-26) | Potency (MKL-1) | Potency (MKL-2) | Potency (UISO)

CC[C@@H](C(N)=O)N1CCCC1=O
inactive: max response (NIH3T3 [1]) 1.04% | outcome (HACAT) | outcome (HEK293T) | Potency (MCC-13) | Potency (MCC-26) | Potency (MKL-1) | Potency (MKL-2) | Potency (UISO)

O=S(=O)(O)C(F)(F)C(F)(F)C(F)(F)C(F)(F)F
inactive: outcome (NIH3T3 [1]) | outcome (HEK293T) inactive [at 92 µM] | Potency (MCC-13) | Potency (MCC-26) | Potency (MKL-1) | Potency (MKL-2) | outcome (NIH3T3 [2]) inactive [at 92 µM] | Potency (UISO)

C[C@]12COC(=O)C[C@@H]1CC[C@@H]1[C@H]2CC[C@@]2(C)[C@H]1CC[C@]2(C)O
inactive: max response (NIH3T3 [1]) -1.39% | outcome (HACAT) | Potency (MCC-13) | Potency (MCC-26) | Potency (MKL-1) | Potency (MKL-2) | Potency (UISO)

CC(C)(C)[C@]1(O)C[C@@H]2OC(=O)C[C@@]23C(=O)O[C@@H]2OC(=O)[C@H](O)C213 (stereo partly specified)
inactive: outcome (NIH3T3 [1]) | outcome (HACAT) | outcome (HEK293T) | Potency (MCC-13) | Potency (MCC-26) | Potency (MKL-1) | Potency (MKL-2) | outcome (NIH3T3 [2]) | Potency (UISO)

CCCCCCCCCC(CC)c1ccc(S(=O)(=O)O)cc1 (stereo unspecified)
inactive: max response (NIH3T3 [1]) -1.31% | outcome (HACAT) inactive [at 92 µM] | Potency (MCC-13) | Potency (MCC-26) | Potency (MKL-1) | Potency (MKL-2) | Potency (UISO)

C=C1C[C@H]2[C@H]3CCC(=O)[C@@]3(C)CC[C@@H]2[C@@]2(C)C=CC(=O)C=C12
inactive: max response (NIH3T3 [1]) -14.2% | outcome (HACAT) | Potency (MCC-13) | Potency (MCC-26) | Potency (MKL-1) | Potency (UISO)

CCOC(=O)c1c(C(C#N)=CN)c2ccc(Cl)c(Cl)c2n1C
inactive: max response (NIH3T3 [1]) 2.89% | outcome (HACAT) | Potency (MCC-13) | Potency (MCC-26) | Potency (MKL-1) | Potency (MKL-2) | Potency (UISO)

CN(C)[C@@H]1C(=O)C(C(N)=O)=C(O)[C@@]2(O)C(=O)C3=C(O)c4c(O)cccc4[C@@](C)(O)[C@H]3[C@H](O)[C@@H]12
inactive: max response (NIH3T3 [1]) 4.97% | outcome (HACAT) | outcome (HEK293T) | Potency (MCC-13) | Potency (MCC-26) | Potency (MKL-1) | Potency (MKL-2) | Potency (UISO)

CC[N+]1(CCOC(=O)C(O)(c2ccccc2)c2ccccc2)CCCCC1
inactive: outcome (NIH3T3 [1]) | outcome (HACAT) | outcome (HEK293T) | Potency (MCC-13) | Potency (MCC-26) | Potency (MKL-1) | Potency (MKL-2) | outcome (NIH3T3 [2]) | Potency (UISO)

COC(C)(C)CCCC(C)C/C=C/C(C)=C/C(=O)OC(C)C (stereo unspecified)
inactive: outcome (NIH3T3 [1]) | outcome (HACAT) | Potency (MCC-13) | Potency (MCC-26) | Potency (MKL-1) | Potency (MKL-2) | outcome (NIH3T3 [2]) | Potency (UISO)

CCOC(=O)c1cncn1[C@H](C)c1ccccc1
inactive: outcome (NIH3T3 [1]) | outcome (HACAT) | outcome (HEK293T) | Potency (MCC-13) | Potency (MCC-26) | Potency (MKL-1) | Potency (MKL-2) | outcome (NIH3T3 [2]) | Potency (UISO)

CCCC[N+]1(C)[C@H]2CC(OC(=O)[C@H](CO)c3ccccc3)C[C@H]1[C@H]1O[C@H]12 (stereo partly specified)
inactive: max response (NIH3T3 [1]) -3.27% | outcome (HACAT) | Potency (MCC-13) | Potency (MCC-26) | Potency (MKL-1) | Potency (MKL-2) | Potency (UISO)

O=[N+]([O-])c1c(Cl)c(Cl)cc(Cl)c1Cl
inactive: outcome (NIH3T3 [1]) | outcome (HACAT) inactive [at 92 µM] | Potency (MCC-13) | Potency (MCC-26) | Potency (MKL-1) | Potency (MKL-2) | outcome (NIH3T3 [2]) inactive [at 92 µM] | Potency (UISO)

CC(N[C@H]1C[C@H]1c1ccccc1)c1ccc2c(c1)OCCO2 (stereo partly specified)
inactive: max response (NIH3T3 [1]) 4.85% and -28.5% | outcome (HACAT) | Potency (MCC-13) | Potency (MCC-26) | Potency (MKL-1) | Potency (MKL-2) | Potency (UISO)

C[C@@H]1[C@H](O)[C@@H](C)C=CC=CCCC=CC=CC=CC=C[C@H](O[C@H]2O[C@@H](C)[C@H](O)[C@@H](N)[C@@H]2O)CC2O[C@](O)(C[C@@H](O)[C@H](O)CC[C@@H](O)C[C@@H](O)C[C@@H](O)CC(=O)O[C@H]1C)C[C@H](O)[C@H]2C(=O)O
inactive: max response (NIH3T3 [1]) -3.28% | outcome (HACAT) | Potency (MCC-13) | Potency (MCC-26) | Potency (MKL-1) | Potency (MKL-2) | Potency (UISO)

O=C(O)CNC(=O)c1c(O)c2ccccc2n(Cc2ccccc2)c1=O
inactive: max response (NIH3T3 [1]) -11% and 0.668% | outcome (HACAT) | outcome (HEK293T) | Potency (MCC-13) | Potency (MCC-26) | Potency (MKL-1) | Potency (MKL-2) | Potency (UISO)

COc1ccc2c(c1)[C@]13CCCCC1C(C2)N(C)CC3 (stereo partly specified)
inactive: outcome (NIH3T3 [1]) | outcome (HEK293T) | Potency (MCC-13) | Potency (MCC-26) | Potency (MKL-1) | Potency (MKL-2) | outcome (NIH3T3 [2]) | Potency (UISO)

C[C@H]([C@H](O)CCC(C)(C)O)[C@H]1CC[C@@]2(O)C3=CC(=O)[C@@H]4C[C@@H](O)[C@@H](O)C[C@]4(C)[C@@H]3CC[C@]12C
inactive: outcome (NIH3T3 [1]) | outcome (HACAT) | outcome (HEK293T) | Potency (MCC-13) | Potency (MCC-26) | Potency (MKL-1) | Potency (MKL-2) | outcome (NIH3T3 [2]) | Potency (UISO)
